Experimental data taken from PubChem BioAssay AID1347147 (National Center for Advancing Translational Sciences (NCATS), 2019).
Records with an inconclusive call do not appear. Active and inactive are the calls of the source. Calls come from the whole dose curve; as a rule, active = well fitted inhibition curve with a large enough effect; inconclusive = small, poorly fitted or top-dose-only effect; inactive = no such curve, though single readings can be large or run the other way.

These molecules were tested against N-terminal Xaa-Pro-Lys N-methyltransferase 1 (Homo sapiens) (UniProt Q9BV86) (assay: qHTS Assay for Inhibitors of N-terminal methyltransferase 1 (NTMT1): MTaseGlo Confirmatory Screen, Round 2). Conditions: NTMT1 enzyme, MTase-Glo SAH luminescence; series mostly up to 57.4 µM; activity change, negative = inhibition: at the top concentration.
Source text: Assay Submitter (PI): Rong Huang Ph.D, Purdue University, West Lafayette, IN 47907
The N-terminal methytransferase 1 is the first methyltransferase that methylates protein alpha-N-amines and plays an important role in regulating cell mitosis, chromatin interactions and DNA repair. It is observed to be over-expressed in various cancer patient tissues like malignant melanoma and colorectal cancer tissues. Knockdown of NTMT1 in cancer cells causes cell mitotic defects and enhances sensitivity to DNA damaging chemotherapeutics. […] These critical cellular processes in which NTMT1 is implicated, coupled with emerging links to cellular dysfunction, strengthen the inference that NTMT1 is a compelling novel anticancer target. Progress have been made in understanding the molecular properties of NTMT1 and the biological consequences of protein alpha-N-terminal methylation, but there are no specific small molecule probes available for NTMT1 to fully characterize its MTase activity. To address this unmet need, a panel of assay is created and established to enable quantitative high-throughput screening (qHTS) for novel, potent, and selective small molecule NTMT1 inhibitors. Two orthogonal qHTS that use different reagents (ThioGlo vs. MTaseGlo) are developed for primary robotic screening against the NCATS chemical library of more than 400,000 small molecules. Identified inhibitors are reacquired, validated, and further characterized.
MTaseGlo Assay is a luminescence screen that measure the activity of methyltransferases based on the reaction product S-adenosyl homocysteine (SAH). The substrate SAM is converted to SAH upon enzyme activation. MTase-Glo reagent and detection solution convert SAH to ATP and measure the light from the luciferase reaction.
Early Translation Branch (ETB)
National Center for Advancing Translational Sciences (NCATS)
National Institute of Health (NIH)
NTMT1 enzyme, substrate SPKRIA, control peptide RCC1-6 is provided by the Huang laboratory.
In brief, 3 µL of enzyme mixture (final concentrations of 125 nM and 100 µM for NTMT1 and SAM, respectively) into all wells of a 1,536-well solid-bottom white plate (Greiner Bio One, Monroe, NC). 23 nL of DMSO or Ac-RCC1-10 (final concentration range 234 nM to 143 microM) was transferred via Wako Pin-tool (Wako Automation, Richmond, VA) and incubated (RT) for ~15 minutes. Next, 1 µL of substrate (final concentration 1 µM) or buffer was dispensed, and the reaction proceeded for 30 minutes (RT, protected from light) followed by a 1 microL addition of [5X] MTase-Glo Reagent(R). Samples were incubated (RT, protected from light) for 30 minutes to allow for SAH to be converted to ADP, followed by a 5 microL addition of [1X] MTase-Glo Detection Solution(R) to allow for ADP to be converted to ATP, which was then detected with a luciferase reaction. Samples were centrifuged for 15 seconds at 1,000 RPM's, followed by a RT incubation for 30 minutes. Plates were then read using Luminescence optics on a ViewLux detector. Data were normalized to no-enzyme (0% activity) and no-inhibitor (DMSO; 100%) controls, and the resulting percent inhibition data were fitted to a 4-parameter Hill equation using Graphpad Prism.
Potency is the fitted concentration of half-maximal effect.

Sequence of N-terminal Xaa-Pro-Lys N-methyltransferase 1 (Homo sapiens) (Q9BV86 whole entry, looked up): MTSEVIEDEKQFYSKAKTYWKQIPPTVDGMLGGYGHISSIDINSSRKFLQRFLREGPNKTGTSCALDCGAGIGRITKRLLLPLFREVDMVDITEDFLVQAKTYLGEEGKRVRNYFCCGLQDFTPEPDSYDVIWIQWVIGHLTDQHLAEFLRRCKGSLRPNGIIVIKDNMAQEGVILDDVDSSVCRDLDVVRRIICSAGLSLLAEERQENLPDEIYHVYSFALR

SMILES | activity change, negative = inhibition | Potency
O=c1oc(Cl)c(Cl)c2ccccc12 | -8.27% (inactive) | 
Nc1nc(Cl)nc2c1ncn2[C@@H]1O[C@H](CO)[C@@H](O)[C@H]1O | 4.01% (inactive) | 
N#CC(C#N)=C(N)/C(C#N)=C/c1ccc(O)cc1 | -11.8% (inactive) | 
S=C(S)N1CCCC1 | -11.1% (inactive) | 
NC[C@@H]1O[C@H](c2ccccc2)Cc2c1ccc(O)c2O | -10.2% (inactive) | 
C[C@](Cc1ccc(O)c(O)c1)(NN)C(=O)O | -4.63% (inactive) | 
Nc1nc(F)nc2c1ncn2[C@@H]1O[C@H](CO)[C@@H](O)[C@@H]1O | -3.06% (inactive) | 
N[C@@H](Cc1c[nH]c2ccc(O)cc12)C(=O)O |  | inactive
CCCCNc1ccc(C(=O)OCCN(C)C)cc1 | 1.37% (inactive) | 
CN=c1nc(-c2ccccc2)n(-c2ccccc2)s1 |  | 1 µM (active)
Nc1nc(Cl)nc2c1ncn2[C@@H]1O[C@H](CO)[C@@H](O)[C@@H]1F | 2.41% [at 115 µM] (inactive) | 
Nc1nc2ccc(Cl)cc2c2nc(-c3ccco3)nn12 | 1.12% (inactive) | 
N=c1c[n+](N2CCOCC2)[n-]o1 | -9.88% (inactive) | 
Nc1ccc(CCNc2ncnc3c2ncn3C2OC(CO)C(O)C2O)cc1 (stereo not given) | -13.4% (inactive) | 
CC(Cc1ccc(O)c(O)c1)C(C)Cc1ccc(O)c(O)c1 (stereo not given) |  | 35.5 µM (active)
CNC(=O)c1cnn(-c2nc(N)c3ncn([C@@H]4O[C@H](CO)[C@@H](O)[C@H]4O)c3n2)c1 | 4.02% (inactive) | 
COC(=O)[C@@H]1[C@H]2C[C@H]3c4[nH]c5ccccc5c4CCN3C[C@@H]2CC[C@@H]1O | 1.4% (inactive) | 
CCN1CCC[C@H]1CNC(=O)c1cc(S(N)(=O)=O)ccc1OC | 3.8% (inactive) | 
COc1cc(/C=C(\C#N)C(=O)Nc2nnc(C(F)(F)F)s2)ccc1OCc1ccc(C(F)(F)F)cc1C(F)(F)F | -19.9% (inactive) | 
C[C@H](NC(=O)/C(C#N)=C/c1ccc(O)c(O)c1)c1ccccc1 | 6.78% (inactive) | 

SMILES | activity change, negative = inhibition | Potency
Nc1nc(=S)c2ncn([C@@H]3O[C@H](CO)[C@@H](O)[C@H]3O)c2[nH]1 | -3.92% [at 38.5 µM] (inactive) | 
O=C(/C=C/c1ccc(O)cc1)c1ccc(O)cc1O | -20.7% (inactive) | 
CSc1nc(N)c2ncn([C@@H]3O[C@H](COP(=O)(O)OP(=O)(O)OP(=O)(O)O)[C@@H](O)[C@H]3O)c2n1 | -6.22% (inactive) | 
COc1ccc(/C=C2\COc3ccc(C)cc3C2=O)cc1O | -3.92% (inactive) | 
CC(C)=CCNc1ncnc2c1ncn2[C@@H]1O[C@H](CO)[C@@H](O)[C@H]1O | 382% (inactive) | 
CC1=C(\C=C/C(C)=C/C=C\C(C)=C\C(=O)O)C(C)(C)CCC1 | -22.4% (inactive) | 
O=c1cc(-c2ccccc2)oc2c(O)c(O)ccc12 | -24.6% (inactive) | 
CCN(CC)C(C)CN1c2ccccc2Sc2ccccc21 (stereo not given) | -6.93% (inactive) | 
OCCNc1ncnc2c1ncn2[C@@H]1O[C@@H](CO)[C@H](O)[C@@H]1O | 76.3% (inactive) | 
Cc1ccc(O)c(N=Nc2ccccc2)n1 |  | 14.1 µM (active)
Cn1ncc(S(=O)(=O)Cc2ccccc2)c(Br)c1=O | -13.5% (inactive) | 
CSc1ccc(C(=O)c2[nH]c(=O)[nH]c2C)cc1 | 4.55% (inactive) | 
OC[C@H]1O[C@@H](n2cnc3c(NCc4ccco4)ncnc32)[C@H](O)[C@@H]1O | 66.2% (inactive) | 
C=CCN1CCc2cc(O)c(O)cc2[C@H](c2ccccc2)C1 | -6.22% (inactive) | 
O=c1c(-c2ccc(O)cc2)coc2cc(O)cc(O)c12 | -10.5% (inactive) | 
C[C@H](Cc1ccc(O)c(O)c1)[C@@H](C)Cc1ccc(O)c(O)c1 |  | 15.8 µM (active)
COc1ccccc1N1CCN(CCN2C(=O)CC3(CCCC3)CC2=O)CC1 | -20.2% (inactive) | 
CSc1nc(N)c2ncn([C@@H]3O[C@H](COP(=O)(O)OP(=O)(O)O)C(O)[C@H]3O)c2n1 (stereo not given in full) |  | 20 µM (active)
CN(C)CCCN1c2ccccc2Sc2ccc(C(F)(F)F)cc21 | -22.6% (inactive) | 
Nc1c(S(=O)(=O)O)cc(Nc2ccc(Nc3nc(Cl)nc(Nc4ccc(S(=O)(=O)O)cc4)n3)c(S(=O)(=O)O)c2)c2c1C(=O)c1ccccc1C2=O |  | 31.6 µM (active)
